The supplement of paper PMC10338343
± gives the standard deviation.

test system: MILI (PIWIL2) piRISC loaded with piRNA #1 (26 nt); test: pre-steady-state target cleavage rate (min^-1); guide: piRNA #1 5'p-UGAGGUAGUAGGUUGUAUAGUAUCCA; MIWI and MILI are mouse PIWI proteins and EfPiwi is from a freshwater sponge; tags in brackets are library labels; higher = faster piRNA-guided slicing of the target; details: auxiliary factor: 500 nM mouse GTSF1
Outline: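 For Cleave-'n-Seq, a transcribed, DNA-blocked target RNA library […] met 1 nM active affinity-purified piRISC with one synthetic guide at 33 °C for 0–8 or 0–960 min in HEPES–potassium acetate buffer, with or without 500 nM GTSF1 partner protein. Uncleaved targets were sequenced and normalised to depth and weakly complementary targets, with three trials pooled and k3 capped at 0.0001 min^-1. A burst-and-steady-state fit supplied the pre-steady-state cleavage rate.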
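Further: 1 nM active piRISC with 0.1 nM target library at 33 °C single turnover.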

| Sequence | pre-steady-state target cleavage rate |
| --- | --- |
| GGAGACCAUACUAUACUAGCUACUACCUCA | 0.182 ± 0.018 |
| GGAGACCUUACAAUACAACCUACUACCUGA | 0.0872 ± 0.013 |
| GGAGACCUAACUUAUACAACCUACUACCUCA | 0.0771 ± 0.019 |
| GGAGUGGAUCUAUACAACCUACUACCUCA | 0.155 ± 0.011 |
| GGAGACCUUACUAUAGAACCUACUACCUGA | 0.0254 ± 0.0086 |
| GGAGACCUAACUUUACAACCUACAACCUCA | 0.0823 ± 0.027 |
| GGAGACCUAUGAAAACAACCUACAACCUCA | 0.00529 ± 0.0026 |
| GGAGACCUAUGAUUACAACCUACUUACCUCA | 0.0057 ± 0.0019 |
| GGAGACCUAACAAUACAACCUACUAGCUCA | 0.0462 ± 0.017 |
| GGAGACCUAUGAUUACAACCUACUAGCCUCA | 0.00776 ± 0.0028 |
| GGAGUGGAUACUUUACAACCUACUAGCUCA | 0.0406 ± 0.0075 |
| GGAGACCUAUGAUAUGUUCCUACUACCUGA | < 0.0001 |
| GGAGACCUAUGAAUACUACCUACUAGCUCA | 0.00378 ± 0.0025 |
| GGAGACCUAUCUAUACAACCUUCUACCUCA | 0.00553 ± 0.0024 |
| GGAGACGAUACAAUACAAGCUACUACCUCA | 0.236 ± 0.017 |
| GGAGACCUAUGAUUACAAGCUACAACCUCA | 0.0159 ± 0.0045 |
| GGAGACCUAUGAUAUGUUGCUAGAACCUCA | < 0.0001 |
| GGAGACCUAUCUUUACAACCUUCUACCUCA | 0.00489 ± 0.0025 |
| GGAGACCUUACUAAACAACCUUCUACCUCA | 0.00652 ± 0.0027 |
| GGAGUGUGAUACUAUACAACCUACUACCUCA | 0.179 ± 0.0087 |

| Sequence | pre-steady-state target cleavage rate |
| --- | --- |
| GGAGACCUUACUAUACAACCUACUUGCUCA | 0.098 ± 0.021 |
| GGAGAGGAUACUAUACAACCAUCUACCUCA | 0.00516 ± 0.0022 |
| GGAGACCUAUGAUAACAACCUACCACCUCA | 0.00342 ± 0.0032 |
| GGAGACCUAUCUAAACUACCUACUACCUCA | 0.051 ± 0.012 |
| GGAGACCUAUGAUUACAACCGUACUACCUCA | 0.00334 ± 0.0031 |
| GGAGACCUAUGUAUACAACCUAUUACCUCA | 0.0697 ± 0.0079 |
| GGAGACCAUACUGAUACAACCUACUACCUCA | 0.112 ± 0.014 |
| GGAGACCUAUGAUAUGUUCCUACUACACUCA | < 0.0001 |
| GGAGACCUAUGUAUACAUCCUACUACCACA | 0.163 ± 0.017 |
| GGAGACCUUACUAUACAACGUACAACCUCA | 0.0226 ± 0.0031 |
| GGAGACCUAUGAUAUGUUCCUACUACCUCU [g2:g12:cont:t1U] | < 0.0001 |
| GGAGACCUUACUAUUCAACCUACUACCACA | 0.161 ± 0.016 |
| GGAGACCUAUGAUUACUACCUACUUCCUCA | 0.00322 ± 0.0022 |
| GGAGACCUAUCUAUACAACCUACUAACUCA | 0.0846 ± 0.017 |
| GGAGACCUAACUUUACAACCUACUACGUCA | 0.0224 ± 0.01 |
| GGAGAGGAAACUAUAGAACCUACUACCUCA | 0.178 ± 0.018 |
| GGAGACCUAUCAAUACAACCUUCUACCUCA | 0.00474 ± 0.0027 |
| GGAGACCUAUGAUUACAACGUACUACCUCA | 0.00443 ± 0.0016 |
| GGAGACCUAUCUAUACAACCUAGAUCCUCA | 0.0047 ± 0.0021 |
